# Sampled rows, rich in hits. Any-hit rate of the full collection: about 21%.
# TDP1 cell noCPT – qHTS for Inhibitors of human tyrosyl-DNA phosphodiesterase 1 (TDP1): qHTS in cells in absence of CPT; DT40 Tdp1-/- hTDP1 cells, no CPT, ATP luminescence, 48 h; Potency, µM (doses to about 46.2 µM), without a hit: at the highest dose activity change, negative = growth inhibition, actives largely listed as inhibitors; 15% of 420,000 active; AID 686978, 2013; also: potency is read from the fitted curve at half-maximal effect; nearly all actives have a fitted effect of over 55% in size
#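 Luminescent ATP content (CellTiter-Glo) served as the growth readout. Knockout chicken DT40 cells expressing human TDP1 were exposed to compounds without camptothecin for a minimum 48 hr at 37 °C.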
# ELG1 DNA repair – blocks ELG1-dependent DNA repair in HEK293T cells; 2.3% of 330,000 active; Potency, µM (titrated, usually from 46.1 µM), for the others: top-dose activity change, negative = inhibition, most hits filed as inhibitors; HEK293T ELG1-luciferase reporter, luminescence, 16 h; DNA damage induced by 5-fluorouridine; also: potency is read from the fitted curve at half-maximal effect; nearly all actives have a fitted effect of over 55% in size
#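 HEK293T cells expressing luciferase-tagged ELG1 (2,000/well) received 5-Fluorouridine plus compound or DMSO for 16 hr at 37 °C. Luciferase was read by ONE-Glo luminescence after 30 min at room temperature.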
# VP16 counter – Gal4-VP16 reporter inhibition counter-screen; Potency, µM (series often up to 53.6 µM), without a hit: top-dose activity, negative = inhibition, actives largely listed as inhibitors; Drosophila S2 Gal4-VP16 UAS-luciferase, luminescence, 20 h; 3.5% of 310,000 active; AID 2546;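 also: Gal4-VP16 expression switched on by copper sulfate through the metallothionein promoter; potency is read from the fitted curve at half-maximal effect; nearly all actives have a fitted effect of over 50% in size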
# RORg inh – blocks mouse ROR gamma transcriptional activity | P51450 | Drosophila S2 Gal4-RORgamma UAS-luciferase reporter, 20 h | Potency, µM (highest dose often 53.6 µM), without a hit: at the top dose activity change, negative = inhibition, actives largely listed as inhibitors | 5.4% of 310,000 active | AID 2551; also: potency is read from the fitted curve at half-maximal effect; nearly all actives have a fitted effect of over 60% in size
# Target sequence (P51450 whole entry, looked up, the tested form may be a part): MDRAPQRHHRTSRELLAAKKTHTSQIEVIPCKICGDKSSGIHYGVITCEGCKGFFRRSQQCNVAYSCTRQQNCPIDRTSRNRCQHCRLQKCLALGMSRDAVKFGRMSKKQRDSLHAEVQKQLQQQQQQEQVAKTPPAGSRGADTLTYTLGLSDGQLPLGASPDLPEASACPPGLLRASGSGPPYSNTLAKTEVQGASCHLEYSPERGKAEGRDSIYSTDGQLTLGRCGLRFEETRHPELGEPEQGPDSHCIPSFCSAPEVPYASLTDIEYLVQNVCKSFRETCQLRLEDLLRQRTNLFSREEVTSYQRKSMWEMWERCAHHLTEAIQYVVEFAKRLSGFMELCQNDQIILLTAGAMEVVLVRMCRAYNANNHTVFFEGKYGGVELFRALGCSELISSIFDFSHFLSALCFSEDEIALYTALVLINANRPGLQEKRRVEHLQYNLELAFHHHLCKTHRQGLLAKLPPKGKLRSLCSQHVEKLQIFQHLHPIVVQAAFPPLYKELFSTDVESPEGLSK
#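 Stably transfected Drosophila Schneider cells are the test system, with ROR gamma fused to Gal4 and luciferase under UAS control; luminescence is read after 20 hr of 700 uM copper sulfate induction at ambient temperature.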
# IL1B secr inh – inflammasome signaling inhibition, IL-1 beta readout | 4.7% of 360,000 active | activity change, % at 57.5 µM | THP-1 LPS/ATP IL-1B secretion, AlphaLISA, 16 h; stronger effect = lower value; in the data active = activity change below about -50%; inconclusive = mostly about -30% to -49%
#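 Secreted IL-1B measured by AlphaLISA bead assay after 16 h compound exposure of THP-1 cells; compounds (final up to 57.5 uM) added 1 h before LPS (250 ng/mL) and ATP (1.25 mM) stimulation; lower signal means less secretion.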
# DT40 TDP1 CPT – DT40-hTDP1 cell growth loss with CPT | chicken DT40 Tdp1-/-;hTDP1 cells + 20 nM CPT, ATP luminescence, 48 h | Potency, µM (series often up to 46.2 µM), without a hit: at the top dose activity change, negative = growth inhibition, usual class: inhibitors | 12% of 420,000 active; also: potency is read from the fitted curve at half-maximal effect; nearly all actives have a fitted effect of over 55% in size
#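 Cell growth measured by CellTiter-Glo luminescence after a minimum 48 h, 37 C compound exposure with 20 nM CPT in Tdp1-knockout DT40 cells stably expressing hTDP1, seeded 400/well; qHTS titration format.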
# The depositor's hits bear a star; ? = inconclusive; · = no result given; [ ] = remark or other dose. Unless noted, calls follow the shape of the dose curve; as a rule, active = well fitted curve in the direction sought with a large enough effect; inconclusive = small, poorly fitted or top-dose-only effect, or another doubt; inactive = no such curve, though single readings can be large; an effect the other way counts as inactive or inconclusive. % is scaled to controls: 0 for no effect and ±100 for the full control effect.
SMILES,TDP1 cell noCPT,ELG1 DNA repair,VP16 counter,RORg inh,IL1B secr inh,DT40 TDP1 CPT
O=C(NN=C1C2CC3CC(C2)CC1C3)c1ccccc1O,4%,-5%,-28%,13µM*,206,3%
COCCn1c(=O)c(CCc2ccccc2)nc2cnc(Oc3ccccc3)nc21,-19%,·,?,?,·,-13%
COc1cccc(C2(CC(=O)N3CCN(c4ccccn4)CC3)CC(=O)N(C3CCCC3)C2=O)c1 (stereo not given),?,·,·,·,·,1%
COc1cc(/C=C2\SC(=O)N(CC(=O)Nc3cccc(C)c3)C2=O)ccc1OC(C)C(=O)O (stereo not given),-22%,·,·,·,4,-25%
COc1ccc2nc(N(Cc3cccnc3)C(=O)CCc3ccccc3)sc2c1,-15%,·,·,·,·,-11%
CCOc1ccc2c(c1)-c1c(ssc1=S)C(C)(C)N2C(=O)CSC1=NCCS1,12µM*,-4%,7%,3.2µM*,-54*,?
Cc1ccc(Cl)c(OCC(=O)Nc2ccccc2N2CCCCC2)c1,?,-4%,·,·,17,?
COCCOc1cc(NC(=O)c2sccc2Oc2ccc([N+](=O)[O-])cc2F)c(Cl)cc1Cl,18µM*,-8%,24%,23%,-14,?
CC(C)Sc1cc(N2CCCC2)nc(-c2ccc(F)cc2)n1,?,2%,-8%,-29%,2,6%
CCC1=Nc2cc(C(=O)NCC3CCCO3)ccc2Sc2ccc(Cl)cc21 (stereo not given),4.1µM*,?,26%,21%,114,3.7µM*
O=C(NCc1ccccc1)Nc1nnc([C@@H]2C[C@H](O)[C@@H](CO)O2)s1,-11%,·,·,·,-4,-19%
CC1(c2ccccc2)NC(=O)N(CC(=O)N(CC(=O)Nc2ccccc2C(F)(F)F)Cc2ccco2)C1=O (stereo not given),-5%,-4%,·,·,-6,-6%
COCCN(C(=S)Nc1c(C)cc(C)cc1C)C(C)c1cccnc1 (stereo not given),-53%,16%,-5%,?,-6,?
O=C(COc1ccccc1Cl)NNC(=O)Cn1[nH]c(=O)c2ccccc2c1=O,?,-1%,·,·,6,9.2µM*
COc1ccc(-c2cccc(N3CCN(c4ccccn4)CC3)n2)cc1OC,18µM*,·,·,·,29,16µM*
CCCOc1ccc(F)cc1-c1cc(C(=O)NC(C)C)[nH]n1,?,·,·,·,22,?
COc1cc2ncnc(NCc3cccc(Cl)c3)c2cc1OC,15µM*,?,-21%,10%,-25,15µM*
OCCN(CCO)c1cc2c3ccccc3ccc2c2ccccc12,16µM*,·,·,·,-65*,?
CC(NC(=O)c1sc2ncccc2c1-n1cccc1)c1ccccc1 (stereo not given),23µM*,·,·,·,·,?
COc1ccc(/C=C(\C#N)c2nc3ccccc3c(=O)[nH]2)cc1OC,18µM*,·,·,·,·,?
CC(C)C[C@H]1CNC(=O)C(=O)N1CC1CCN(CCc2ccccc2)CC1,17%,·,·,·,-7,-12%
CCC(=O)NC(=S)NNC(=O)c1ccc([N+](=O)[O-])cc1,18µM*,6%,0%,?,1,?
O=C(/C=C/c1cccc([N+](=O)[O-])c1)c1ccccc1,·,·,7%,8%,·,·
Cc1cc(OCCn2cc(C(=O)c3cccs3)c3ccccc32)ccc1Cl,16µM*,·,·,·,·,16µM*
Cc1cc(C)c2c(=O)cc(C(=O)NCCc3ccc(S(N)(=O)=O)cc3)oc2c1,-11%,·,·,·,·,5%
SMILES,TDP1 cell noCPT,ELG1 DNA repair,VP16 counter,RORg inh,IL1B secr inh,DT40 TDP1 CPT
CCCCNC(=S)Nc1cc([N+](=O)[O-])ccc1C,-4%,2%,?,11µM*,-5,0%
Cc1csc2ncnc(NC3CCN(Cc4ccccc4)CC3)c12,0.65µM*,7%,2.8µM*,2.5µM*,?,1µM*
COc1cc(Nc2nc3c(S(=O)(=O)c4ccc(C)c(C)c4)nnn3c3ccsc23)cc(OC)c1,13µM*,·,·,·,·,9.2µM*
O=C(O)c1cc([N+](=O)[O-])ccc1C(=O)Nc1ccccc1,2%,-9%,0%,2%,12,16%
O=C(Cc1cccc(NC(=O)C2CCN(S(=O)(=O)c3cccc([N+](=O)[O-])c3)CC2)c1)Nc1cccc(C(=O)N2CCOCC2)c1,-15%,·,·,·,-19,-28%
CCOC(=O)C1=C(C)Nc2ccccc2N=C1N,11%,8%,-17%,0%,4,-2%
COC(=O)C1=CN(c2ccc(OC)cc2)C(N)=C(C#N)C1c1ccccc1F (stereo not given),13µM*,·,·,·,25,10µM*
CC(C)[C@H](CN1CCC[C@H]1CN1C(N)=NC[C@H]1C(C)C)N1C[C@@H](Cc2ccccc2)N(CCCC2CCCC2)C1=N,?,?,·,·,-60*,?
COc1ccc([N+](=O)[O-])cc1NC(=O)COC(=O)C12CC3CC(CC(O)(C3)C1)C2,?,·,·,·,3,-26%
Cc1cccc(N2CCN(C(=O)Cn3ncc4c3-c3ccccc3OC4)CC2)c1C,16µM*,·,·,·,·,18µM*
COc1cccc(OC)c1C(=O)OCC(=O)Nc1ccc(OC(F)(F)F)cc1,?,21µM*,-4%,-22%,9,?
CN(c1ccccc1)S(=O)(=O)c1ccc(NC(=O)c2ccc(F)cc2)cc1,?,·,·,·,-86*,-12%
OC(CNCCc1ccc(Cl)cc1)COc1ccc2ccccc2c1 (stereo not given),?,-9%,?,?,-106*,?
CCc1nn(CCCC(=O)NCc2ccccc2Br)c(=O)c2cc3occc3n12,?,15%,?,-28%,-8,?
CCc1ccc2oc(C(=O)Nc3c(C)n(C)n(-c4ccccc4)c3=O)cc(=O)c2c1,-17%,·,·,·,·,-2%
Cc1ccc(C(NC(=O)C2CCN(Cc3ccc(Cl)c(Cl)c3)CC2)c2ccccn2)cc1 (stereo not given),1.3µM*,·,·,·,·,?
CCOc1cc(NS(=O)(=O)c2ccc(Cl)cc2)c(OCC)cc1NC(=O)CC(C)C,18µM*,?,3%,10%,-14,22µM*
Cc1cccc(N2CCN(C(=O)CCNS(=O)(=O)c3ccc4c(c3)CCC(=O)N4)CC2)c1C,?,11µM*,-10%,0%,9,?
CC(C)C(=O)N1CCN(c2nc(-c3ccccc3)c3c(c2C#N)CCCC3)CC1,?,?,-1%,0%,-57*,?
OC(CN1c2ccccc2Sc2ccccc21)Cn1nnc2ccccc21 (stereo not given),21µM*,?,1%[0.365 µM],-25%,?,?
COCCN(C(=O)COC(=O)CSc1ccccc1)c1c(N)n(Cc2ccccc2)c(=O)[nH]c1=O,-7%,3%,·,·,7,?

# Source: PubChem
